The results in this text go back to the supplement of paper PMC8975748.

Counter-ions that a name gives are not always drawn.

The test system of the experiment is Saccharomyces cerevisiae BY4741 SeMeCo community. Description: z-score of prototroph abundance vs DMSO median; higher = larger share of this subpopulation than in DMSO controls. As to conditions: 10 µM; 24 h; SM minimal medium; subpopulation (auxotrophy): Prototroph. How it is done: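 Fluorescent four-plasmid SeMeCo (self-establishing metabolically cooperating S. cerevisiae BY4741 community; plasmids pH-mRuby2, pL-mWasabi, pU-eCFP, pM-TagRFP657) was grown 24 h in minimal SM medium with each Selleck FDA-approved drug at 10 µM in 384-well plates. Cells were fixed and imaged by high-content confocal microscopy. For each auxotrophic subpopulation (and the prototroph), a z-score gives the deviation from the DMSO vehicle-control population median.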
Regarding `CCCCCC(=O)O[C@]1(C(C)=O)CC[C@H]2[C@@H]3CCC4=CC(=O)CC[C@]4(C)[C@H]3CC[C@@]21C` [Hydroxyprogesterone caproate], the “z-score of prototroph abundance” value was -1.13.

`CC(C)c1nc(N(C)S(C)(=O)=O)nc(-c2ccc(F)cc2)c1/C=C/[C@@H](O)C[C@@H](O)CC(=O)O` [Rosuvastatin Calcium]: the “z-score of prototroph abundance” value was -1.23. Turning to `Cc1cc(-c2ccc(/N=N/c3ccc4c(S(=O)(=O)O)cc(S(=O)(=O)O)c(N)c4c3O)c(C)c2)ccc1/N=N/c1ccc2c(S(=O)(=O)O)cc(S(=O)(=O)O)c(N)c2c1O` [Evans Blue], the “z-score of prototroph abundance” value was -9.18. The value for `Nc1ccc(S(=O)(=O)c2ccc(N)cc2)cc1` [Dapson] was -0.54; that for `N=C(N)NC(=N)N1CCOCC1` [Moroxydine HCl] was 0.31. The value for `COc1ccc2c(c1)c(CC(=O)OCC(=O)O)c(C)n2C(=O)c1ccc(Cl)cc1` [Acemetacin] was -0.16; that for `Clc1ccc2c(N3CCN(CCCN4CCN(c5ccnc6cc(Cl)ccc56)CC4)CC3)ccnc2c1` [Piperaquine phosphate] was -0.69; that for `Nc1ccc(S(=O)(=O)Nc2cnc3ccccc3n2)cc1` [Sulfaquinoxaline sodium] was -0.68. In the case of `NCCc1ccc(O)c(O)c1` [Dopamine HCl], the “z-score of prototroph abundance” value was found to be 1.09. In the case of `CC[C@H]1OC(=O)C[C@@H](O)[C@H](C)[C@@H](O[C@@H]2O[C@H](C)[C@@H](O)[C@H](N(C)C)[C@H]2O)[C@@H](CCN2C[C@H](C)C[C@H](C)C2)C[C@@H](C)C(=O)/C=C/C(C)=C/[C@@H]1CO[C@@H]1O[C@H](C)[C@@H](O)[C@@H](OC)[C@H]1OC` [Tilmicosin], the “z-score of prototroph abundance” value was -1.13. The value for `COCCCN1CCC(NC(=O)c2cc(Cl)c(N)c3c2OCC3)CC1` [Prucalopride] was -0.29; that for `CN1CCN(C2=Nc3ccccc3Oc3ccc(Cl)cc32)CC1` [Loxapine Succinate] was -0.71; that for `CN1CCN(CCCN2c3ccccc3Sc3ccc(C(F)(F)F)cc32)CC1` [Trifluoperazine 2HCl] was 0.01. The value for `COc1cc(/C=C/C(=O)N2CCN(CC(=O)N3CCCC3)CC2)cc(OC)c1OC` [Cinepazide maleate] was -0.19; that for `CO/N=C(\C(=O)N[C@@H]1C(=O)N2C(C(=O)O)=C(COC(C)=O)CS[C@H]12)c1csc(N)n1` [Cefotaxime sodium] was -0.43.

As for `CCc1nn(CCCN2CCN(c3cccc(Cl)c3)CC2)c(=O)n1CCOc1ccccc1` [Nefazodone hydrochloride], the “z-score of prototroph abundance” value was -1.27. Under `OCCOc1ccc(/C(=C(/CCCl)c2ccccc2)c2ccccc2)cc1` [Ospemifene] stands 0.59; under `C[C@H](NCc1ccc(OCc2cccc(F)c2)cc1)C(N)=O` [Safinamide Mesylate], -0.78. The value for `CCCNC(C)C(=O)Nc1ccccc1C` (stereo not given) [Prilocaine] was -0.27; that for `COc1ccc2c3c1O[C@H]1C[C@@H](O)C=C[C@@]31CCN(C)C2` [Galanthamine HBr] was -0.57; that for `CCC[C@@H]1C[C@@H](C(=O)N[C@@H]([C@H]2O[C@H](SC)[C@H](O)[C@@H](O)[C@H]2O)[C@@H](C)O)N(C)C1` [Lincomycin Hydrochloride Monohydrate] was -0.67. The value for `CCC1=C(C)CN(C(=O)NCCc2ccc(S(=O)(=O)NC(=O)N[C@H]3CC[C@H](C)CC3)cc2)C1=O` [Glimepiride] was -0.13; that for `CCn1cc(C(=O)O)c(=O)c2cc(F)c(N3CCNCC3)cc21` [Norfloxacin] was 0.05.

`CC#C[C@]1(O)CC[C@H]2[C@@H]3CCC4=CC(=O)CCC4=C3[C@@H](c3ccc(N(C)C)cc3)C[C@@]21C` [Mifepristone]: the “z-score of prototroph abundance” value was -1.1. Under `CC[C@H](C)C[C@H](C)CCCCCCCCC(=O)N[C@H]1C[C@@H](O)[C@@H](NCCN)NC(=O)[C@@H]2[C@@H](O)CCN2C(=O)[C@H]([C@H](O)CCN)NC(=O)[C@H]([C@H](O)[C@@H](O)c2ccc(O)cc2)NC(=O)[C@@H]2C[C@@H](O)CN2C(=O)[C@H]([C@@H](C)O)NC1=O` [Caspofungin Acetate] stands -12.2; under `CCCCc1oc2ccccc2c1C(=O)c1cc(I)c(OCCN(CC)CC)c(I)c1` [Amiodarone HCl], -5.29.

On to `CCCN(CCC)CCc1cccc2c1CC(=O)N2` [Ropinirole HCl], for which the “z-score of prototroph abundance” value was -0.81. For the compound `CO[C@@H]1[C@H](OC(=O)/C=C/C=C/C=C/C=C/C(=O)O)CC[C@]2(CO2)[C@H]1[C@@]1(C)O[C@@H]1CC=C(C)C` [Fumagillin], the “z-score of prototroph abundance” value is -1.67.

Consider `N/C(=N\N=C\c1ccc(Cl)cc1)N/N=C/c1ccc(Cl)cc1` [Robenidine Hydrochoride], for which the “z-score of prototroph abundance” value was -8.77.

In the case of `O=C([O-])CC(O)(CC(=O)[O-])C(=O)[O-].O=C([O-])CC(O)(CC(=O)[O-])C(=O)[O-].[Bi+3].[K+].[K+].[K+].[K+].[K+]` [Bismuth Subcitrate Potassium], the “z-score of prototroph abundance” value stood at 0.38. Take `Cc1cccc(C)c1OCC(C)N` (stereo not given) [Mexiletine HCl]: the “z-score of prototroph abundance” value stood at 0.5. Under `O=C(Nc1cccc(C2=NCCN2)c1)Nc1cccc(C2=NCCN2)c1` [Imidocarb dipropionate] stands 0.72; under `OC1(c2ccc(Cl)c(C(F)(F)F)c2)CCN(CCCC(c2ccc(F)cc2)c2ccc(F)cc2)CC1` [Penfluridol], -1.64; under `CC1(C)S[C@@H]2[C@H](NC(=O)[C@H](NC(=O)N3CCN(S(C)(=O)=O)C3=O)c3ccccc3)C(=O)N2[C@H]1C(=O)O` [Mezlocillin Sodium], 0.2. Under `C[N+]1(C)CCC(=C(c2ccccc2)c2ccccc2)CC1` [Diphemanil Methylsulfate] stands -0.15; under `N#Cc1ccc2[nH]cc(CCCCN3CCN(c4ccc5oc(C(N)=O)cc5c4)CC3)c2c1` [Vilazodone HCl], -0.4. Consider `CC[C@H]1OC(=O)[C@H](C)[C@@H](O[C@H]2C[C@@](C)(OC)[C@@H](O)[C@H](C)O2)[C@H](C)[C@@H](O[C@@H]2O[C@H](C)C[C@H](N(C)C)[C@H]2O)[C@](C)(O)C[C@@H](C)C(=O)[C@H](C)[C@@H](O)[C@]1(C)O` [Erythromycin], for which the “z-score of prototroph abundance” value was -0.5. With `CCCCNc1ccc(C(=O)OCCN(C)C)cc1` [Tetracaine HCl], the “z-score of prototroph abundance” value was -0.78. Under `OC(CCN1CCCCC1)(c1ccccc1)C1CCCCC1` (stereo not given) [Trihexyphenidyl hydrochloride] stands -0.03. With `CC[C@@]1(O)C(=O)OCc2c1cc1n(c2=O)Cc2cc3c(CN(C)C)c(O)ccc3nc2-1` [Topotecan HCl], the “z-score of prototroph abundance” value is 1.13.
